Here are results for nine compounds from PubChem BioAssay (Tox21).

Records with an inconclusive call do not appear. Calls of active or inactive are those of the source. Unless noted, the call rests on the fitted dose curve; in most records, active means well fitted curve in the direction sought with a large enough effect in the repeat runs; inconclusive means weak or mixed curves; inactive means no such curve, though single readings can be large; an effect the other way counts as inactive or inconclusive.

A short description of test [1]: A CellTox Green Cytotoxicity Assay to monitor cytotoxicity in HEK293 cells - 32 hour (AID 1224881). Further: nearly all actives have a fitted effect of over 40% in size. The essentials: (§1)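 HEK293 cells, 600/well, were preincubated 5 hours and then exposed to compounds at 37 C for up to 40 hours. A cell-impermeant cyanine dye staining dead-cell DNA was read by fluorescence at 0, 8, 16, 24, 32 and 40 h time points.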
A short description of test [2]: A CellTox Green Cytotoxicity Assay to monitor cytotoxicity in HepG2 cells - 0 hour (AID 1224882). Further: nearly all actives have a fitted effect of over 35% in size. The method, boiled down: (§2)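 HepG2 cells, 600/well, preincubated 5 h with CellTox Green dye, then exposed to Tox21 compounds in DMSO at 37 C for up to 40 h. Dead-cell DNA fluorescence read at the indicated time point.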
Test [3] is described as follows: qHTS RealTime-Glo MT Cell Viability Assay in HepG2 cells - 16 hour (AID 1224885). Further: nearly all actives have a fitted effect of over 50% in size. The method, boiled down:
(§3)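 HepG2 cells were seeded at 600 cells/well together with NanoLuc luciferase and a cell-permeant prosubstrate, preincubated 5 h at 37 C/5% CO2, then pin-dosed with compounds in DMSO. Nonlytic luminescence from viable cells was read at each time point.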
Background: Quantitative high-throughput screening tests each substance at several concentrations.

The nature of test [4]: qHTS RealTime-Glo MT Cell Viability Assay in HEK293 cells - 24 hour (AID 1224886). Further: nearly all actives have a fitted effect of over 50% in size. Further: potency means the concentration at half of the fitted maximal effect. The essentials: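 HEK293 cells were seeded at 600 cells/well together with NanoLuc luciferase and cell-permeant prosubstrate, preincubated 5 h at 37 C/5% CO2, then given compound in DMSO by pintool. Luminescence from viable-cell prosubstrate reduction was read repeatedly over 40 h.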
A short description of test [5]: qHTS RealTime-Glo MT Cell Viability Assay in HEK293 cells - 8 hour (AID 1224887). Further: top concentration of the series differs between compounds; nearly all actives have a fitted effect of over 50% in size. The method, boiled down: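 600 cells/well were plated with the nonlytic NanoLuc/prosubstrate reagent, pre-incubated 5 h, then given 23 nL of compound in DMSO. Incubation at 37 C for 40 h, with luminescence from viable-cell-reduced substrate read repeatedly from 0 h.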
Test [6] in a line: qHTS RealTime-Glo MT Cell Viability Assay in HepG2 cells - 0 hour (AID 1224889). Further: nearly all actives have a fitted effect of over 50% in size. The method, boiled down:
as §3

A short description of test [7]: A CellTox Green Cytotoxicity Assay to monitor cytotoxicity in HepG2 cells - 8 hour (AID 1224890). Further: nearly all actives have a fitted effect of over 45% in size. The essentials: as §2
A short description of test [8]: qHTS assay to identify small molecule antagonists of the estrogen receptor alpha (ER-alpha) signaling pathway using the BG1 cell line in the presence of 0.1 nM 17-beta-estradiol - cell viability counter screen (AID 1259241). Further: nearly all actives have a fitted effect of over 40% in size. The method, boiled down:
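Cells were plated and left 24 hr, compounds in DMSO were pinned in, 17beta-estradiol was added to 0.1 nM final, and after 22 hr CellTiter-Fluor reagent was added for 30 min before fluorescence was read.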

The nature of test [9]: qHTS assay to identify small molecule antagonists of the androgen receptor (AR) signaling pathway using the MDA cell line in the presence of 0.5 nM R1881 - cell viability counter screen (AID 1259242). Further: nearly all actives have a fitted effect of over 45% in size. The essentials: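 MDA-kb2 cells (MMTV-luciferase, AR/GR responsive) were treated with compounds plus 0.5 nM R1881 (final) for 16 hr at 37C, 0% CO2. Viability was then read in the same wells as live-cell protease fluorescence (CellTiter-Fluor, 30 min).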

The target of test [10] is Estrogen receptor (Homo sapiens) (UniProt P03372). Description: qHTS assay to identify small molecule antagonists of the estrogen receptor alpha (ER-alpha) signaling pathway using the BG1 cell line in the presence of 0.1 nM 17-beta-estradiol (AID 1259244). Further: nearly all actives have a fitted effect of over 50% in size. Further: potency means the concentration at half of the fitted maximal effect. The method, boiled down:
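VM7Luc4E2 cells (endogenous full-length ER-alpha, 4×ERE-luciferase), kept 5 days in phenol red-free, charcoal-stripped FBS medium; 4,000 cells/well. Compounds added with 0.1 nM (final) 17beta-estradiol, 22 hr at 37C; luminescence read with ONE-Glo after 30 min.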

Test [11] in a line: qHTS assay to identify small molecule phospholipidosis (PLD) inducers (AID 1259344; active means well fitted curve in the direction sought with a large enough effect; an effect the other way counts as inactive or inconclusive). The method, boiled down:
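HepG2 cells grown on collagen I take up LipidTOX Red while exposed to compound for 24 h; after fixation they are imaged at 20x and pit metrics are extracted.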

Test [12] can be described thus: qHTS assay to identify small molecule HDAC inhibitors (AID 1259364). Further: top concentration of the series differs between compounds; nearly all actives have a fitted effect of over 45% in size. The essentials: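 Wild-type HCT-116 cells, plated overnight at 37 C, exposed to compounds 2 hr at 37 C; luminogenic HDAC-Glo substrate then added 30 min at room temperature. Luminescence reports relative endogenous class I/II HDAC activity.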
Test [13] in a line: qHTS assay to identify small molecule HDAC inhibitors - cell viability counter screen (AID 1259365). The method, boiled down: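 Counter screen in wild-type HCT-116 cells: compounds dissolved in DMSO are pin-transferred onto overnight-plated cells and left 2hr at 37C. ATP-based CellTiter-Glo luminescence then measures viable cells.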
A short description of test [14]: qHTS assay to identify small molecule agonists of the sonic hedgehog signaling (Shh) pathway - cell viability counter screen (AID 1259366). Further: nearly all actives have a fitted effect of over 50% in size. Further: potency means the concentration at half of the fitted maximal effect. The method, boiled down: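 Cells are plated at 2,000 per well and left 4hr at 37C, 5% CO2 before compound addition. After 23hr of treatment, CellTiter-Fluor reagent is added for 1hr at 37C and fluorescence is measured.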
The nature of test [15]: qHTS assay to identify small molecule antagonists of the sonic hedgehog signaling (Shh) pathway - cell viability counter screen (AID 1259367). Further: nearly all actives have a fitted effect of over 55% in size. The essentials: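 After a 4 hr settling period, 3T3 Gli1-Luc cells were treated with DMSO-dissolved chemicals and conditioned medium, kept 24 hr at 37C in 5% CO2, and assayed for viability by CellTiter-Fluor fluorescence following 1 hr reagent incubation.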

The nature of test [16]: qHTS assay to identify small molecule agonists of the sonic hedgehog signaling (Shh) pathway (AID 1259368; calls by dose curve;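 further: NIH/3T3-derived 3T3Gli1-Luc cells carrying a stable Gli1-driven firefly luciferase reporter; series mostly up to about 92 µM; nearly all actives have a fitted effect of over 15% in size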). The method, boiled down:
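NIH/3T3-derived 3T3Gli1-Luc cells with stably integrated Gli1-driven firefly luciferase, 2,000 cells/well, compounds added after 4 hr. Incubated 24 hr at 37C, 5% CO2; luminescence read after 30 min with luciferase reagent at room temperature.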

Test [17] is described as follows: A CellTox Green Cytotoxicity Assay to monitor cytotoxicity in HEK293 cells - 16 hour (AID 1224888). Further: nearly all actives have a fitted effect of over 35% in size. The essentials: as §1
Test [18] can be described thus: A CellTox Green Cytotoxicity Assay to monitor cytotoxicity in HepG2 cells - 32 hour (AID 1224883). Further: nearly all actives have a fitted effect of over 50% in size. The essentials: as §2
Test [19] in a line: A CellTox Green Cytotoxicity Assay to monitor cytotoxicity in HEK293 cells - 8 hour (AID 1224884). Further: nearly all actives have a fitted effect of over 35% in size. The essentials:
as §1

Chain of Estrogen receptor (Homo sapiens) (P03372 whole entry, looked up): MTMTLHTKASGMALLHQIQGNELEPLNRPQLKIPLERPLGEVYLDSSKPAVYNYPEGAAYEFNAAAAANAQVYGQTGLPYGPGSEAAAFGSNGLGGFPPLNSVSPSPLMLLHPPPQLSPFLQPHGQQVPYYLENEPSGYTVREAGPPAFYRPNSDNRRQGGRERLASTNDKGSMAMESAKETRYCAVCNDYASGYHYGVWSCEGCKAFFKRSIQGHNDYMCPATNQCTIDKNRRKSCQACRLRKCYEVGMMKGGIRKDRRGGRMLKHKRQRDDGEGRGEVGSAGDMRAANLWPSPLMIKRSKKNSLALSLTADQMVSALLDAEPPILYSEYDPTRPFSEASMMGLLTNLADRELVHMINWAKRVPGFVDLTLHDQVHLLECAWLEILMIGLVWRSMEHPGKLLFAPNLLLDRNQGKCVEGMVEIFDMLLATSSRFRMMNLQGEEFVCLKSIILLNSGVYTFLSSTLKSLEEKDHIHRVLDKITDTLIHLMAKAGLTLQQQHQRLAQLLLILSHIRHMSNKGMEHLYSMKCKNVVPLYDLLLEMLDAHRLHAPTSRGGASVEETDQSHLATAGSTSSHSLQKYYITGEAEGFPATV

As to `Cc1ccccc1N=Nc1ccc(N=Nc2c(O)ccc3ccccc23)c(C)c1`, the Potency result in test [1], in test [2], in test [3], in test [4], in [5] and in test [6] was “inactive” in each case. Moreover, the Potency entry in test [7], in [8], in [9], in test [10], in [11] and in [12] was “inactive” in each case. Further, the Potency result in [14] and in test [15] was “inactive” throughout. The result in [13] and in test [16] was inactive.
On to `CN(C)CCCNCCCN`, for which the Potency result in [1], in test [2], in [3], in [4], in test [17] and in test [6] was “inactive” each time. The Potency result in test [7], in [8], in test [9], in test [10], in [12] and in test [15] was “inactive” throughout. Besides, the compound was called inactive in test [13] and in test [16]. Moreover, the Potency in test [14] is 27.2 µM (active).
In the case of `CCN(CC)C(C)=O`, the Potency entry in test [1], in test [18], in [19], in test [3], in test [4] and in test [5] was “inactive” in each case. Further, the Potency result in test [17], in test [6], in test [7], in test [8], in [9] and in [12] was “inactive” throughout. The Potency entry in test [14] and in test [15] was “inactive” in each case. The call in [13] and in test [16] was inactive.
For `Cc1cccc(Oc2ccccc2)c1`, the Potency result in test [1], in test [2], in test [19], in test [5], in test [17] and in [6] was “inactive” in each case. Moreover, the Potency result in [7], in [8], in test [9], in test [12], in test [14] and in test [15] was “inactive” each time. Further, the Potency in [4] was 47.8 µM (active); in test [10], 66.8 µM (active). For the same compound, the call in test [13] and in [16] was inactive.
On to `C=C(C)C(=O)OCCN(C)C`, for which the Potency result in test [1], in test [2], in test [19], in test [4], in [5] and in test [17] was “inactive” each time. Also, the Potency entry in test [6], in test [7], in test [8], in [9], in test [10] and in test [12] was “inactive” throughout. In test [14], the Potency result was “inactive”. The compound was classed as inactive in [13] and in test [16].
As for `CCCCCCOC(=O)CCC`, the Potency entry in test [1], in test [2], in test [3], in test [4], in test [5] and in test [17] was “inactive” in each case. Also, the Potency result in test [6], in test [7], in [8], in [9], in test [12] and in test [14] was “inactive” each time. In addition, the call in test [13] and in [16] was inactive.
As to `CCCC(C)C`, the Potency result in [1], in test [2], in [19], in test [3], in test [5] and in test [17] was “inactive” in each case. Moreover, the Potency entry in test [6], in test [7], in [8], in test [9], in test [10] and in test [12] was “inactive” in each case. Moreover, the Potency result in test [14] and in [15] was “inactive” throughout. In test [16], the compound was called inactive.
As to `CN(C(=O)CCCOc1ccc2[nH]c(=O)ccc2c1)C1CCCCC1`, the Potency result in test [1], in test [2], in test [3], in [5], in test [17] and in [6] was “inactive” each time. Besides, the Potency result in test [7], in [8], in test [9], in test [11], in test [14] and in test [15] was “inactive” in each case. The call in test [13] and in test [16] was inactive.
As to `CC1CCc2cc(F)cc3c(=O)c(C(=O)O)cn1c23` (configuration not stated), the Potency entry in test [1], in test [18], in test [19], in test [3], in test [4] and in test [5] was “inactive” in each case. For the same compound, the Potency result in [17], in test [6], in test [7], in [8], in test [9] and in [11] was “inactive” each time. Further, the Potency result in [14] and in test [15] was “inactive” each time. Moreover, the compound was called inactive in test [13] and in test [16].
